Records with an inconclusive call do not appear. Where a call stands in place of a potency, no number is given. Active and inactive are the calls of the source. The call rests on the fitted dose curve; in most records, active means well fitted curve in the direction sought with a large enough effect; inconclusive means small, poorly fitted or top-dose-only effect, or another doubt; inactive means no such curve, though single readings can be large; an effect the other way counts as inactive or inconclusive.

In PubChem BioAssay (NCATS) one finds Potency data, which are given here for 41 compounds.

Assay [1] deals with Aldehyde dehydrogenase, mitochondrial (Homo sapiens) (UniProt P05091). Put plainly: qHTS for Inhibitors of the Aldehyde Dehydrogenase Family (ALDH2) Primary screen (AID 2061308). Further: nearly all actives have a fitted effect of over 55% in size. In general terms: Quantitative high-throughput screening tests each substance at several concentrations.
The target of assay [2] is Retinaldehyde dehydrogenase 3 (Homo sapiens) (UniProt P47895). As to the kind of experiment: qHTS for Inhibitors of the Aldehyde Dehydrogenase Family (ALDH1A3) Primary screen (AID 2061315).

Turning to `COc1ccc(C2c3c(n(Cc4ccccc4)cnc3=N)Oc3ccc4ccccc4c32)cc1OC` (configuration not stated), the Potency entry in assay [1] and in assay [2] was “inactive” in each case.

For the compound `COc1ccccc1-c1ccc(=O)n(CC(=O)NCCc2ccccc2)n1`, the Potency result in assay [1] and in assay [2] was “inactive” in each case.

`COc1ccccc1C(=O)NCCc1nc2ccccc2n1CCOc1ccc(C)cc1`: the Potency entry in assay [1] and in assay [2] was “inactive” each time.

`CC(=O)NC(c1cc(F)c2cccnc2c1O)C(C)C` (configuration not stated): the Potency result in assay [1] and in assay [2] was “inactive” each time.

Take `Nc1ncc(S(=O)(=O)N2CCOCC2)s1`: the Potency result in assay [1] and in assay [2] was “inactive” throughout.

In the case of `CCN(C)c1ncnc2ccc(-c3ccc4c(c3)OCO4)cc12`, the Potency entry in assay [1] and in assay [2] was “inactive” each time.

Turning to `N#Cc1cccc(NC(=O)Nc2nnc(-c3ccncc3)s2)c1`, the Potency entry in assay [1] and in assay [2] was “inactive” in each case.

For the compound `CCCn1c(C)nc2c(NCCN3CCCCC3)nc(C)nc21`, the Potency result in assay [1] and in assay [2] was “inactive” each time.

In the case of `Cc1nc(NC2CCCCC2)c2nc(-c3ccccc3)n(CC3CCN(C)CC3)c2n1`, the Potency entry in assay [1] and in assay [2] was “inactive” each time.

Regarding `CCC(C(=O)NC(=O)NC(C)=O)c1ccccc1` (configuration not stated), the Potency result in assay [1] and in assay [2] was “inactive” throughout.

Consider `O=C(Nc1ccc(Oc2ccccc2)cc1)Nc1nnc(-c2ccncc2)s1`, for which the Potency entry in assay [1] and in assay [2] was “inactive” in each case.

As to `C=CCc1cccc(CNc2ccc(S(=O)(=O)Nc3nccs3)cc2)c1O`, the Potency entry in assay [1] and in assay [2] was “inactive” in each case.

As to `COc1cc(O)c(C(CC(=O)N2CC(C)OC(C)C2)c2ccc3c(c2)OCO3)c(OC)c1` (configuration not stated), the Potency entry in assay [1] and in assay [2] was “inactive” in each case.

On to `CCN(CC)Cc1cccc(/C=C/c2nc3ccc(F)cc3c(=O)n2-c2ccccc2Cl)n1`, for which the Potency entry in assay [1] and in assay [2] was “inactive” in each case.

For `CN(C)C/C=C/C(=O)Nc1cccc(C(=O)Nc2ccc(Nc3nccc(-c4cccnc4)n3)cc2)c1`, the Potency entry in assay [1] and in assay [2] was “inactive” each time.

Consider `COc1ccc(NC(=O)c2cnn3c(-c4ccccc4)cc(C)nc23)cc1`, for which the Potency entry in assay [1] and in assay [2] was “inactive” throughout.

Regarding `Cc1cc(C)nc(NC(=S)N2CCN(c3ncc(Cl)cc3Cl)CC2)c1`, the Potency entry in assay [1] and in assay [2] was “inactive” throughout.

`CC1=C(C(=O)Nc2ccccc2Cl)C(c2ccccc2Br)N=C(Nc2nc3ccccc3o2)N1` (configuration not stated): the Potency result in assay [1] and in assay [2] was “inactive” each time.

Regarding `Cc1cc(-c2nnc3n2CCC3)c(C)n1-c1ccccc1`, the Potency result in assay [1] and in assay [2] was “inactive” in each case.

With `Cc1ccc(NS(=O)(=O)c2ccccc2C(=O)Nc2nc(-c3ccccc3)cs2)cc1`, the Potency entry in assay [1] and in assay [2] was “inactive” in each case.

With `C=C1C(=O)O[C@@H]2C[C@H](C)[C@@H]3CC(=O)C(C)=C3C[C@H]12`, the Potency entry in assay [1] and in assay [2] was “inactive” each time.

For `Cc1ccc(OCCn2c(CCNC(=O)/C=C/c3ccccc3Br)nc3ccccc32)cc1`, the Potency result in assay [1] and in assay [2] was “inactive” throughout.

In the case of `O=[S+]([O-])(c1ccc2c(c1)OCCO2)N1CCN([S+](=O)([O-])c2c(F)cc(F)cc2Br)CC1`, the Potency entry in assay [1] and in assay [2] was “inactive” throughout.

With `CN(C)c1ccccc1-c1csc(N2CCC(C(N)=O)CC2)n1`, the Potency result in assay [1] and in assay [2] was “inactive” each time.

On to `COc1cc(F)c(S(=O)(=O)N2CCN(S(=O)(=O)c3ccc4c(c3)OCCO4)CC2)c(F)c1`, for which the Potency entry in assay [1] and in assay [2] was “inactive” in each case.

Turning to `COC(=O)C1=CO[C@@H](O[C@@H]2O[C@H](CO)[C@@H](O)[C@H](O)[C@H]2O)C2C1C(=O)C[C@H]2C` (some centres not stated), the Potency entry in assay [1] and in assay [2] was “inactive” each time.

Consider `c1cncc(-c2ccc(CNc3nc(N4CCOCC4)nc4ccccc34)cc2)c1`, for which the Potency result in assay [1] and in assay [2] was “inactive” in each case.

For `CN(CCc1ccco1)c1ncnc2ccc(-c3ccc4c(c3)OCO4)cc12`, the Potency entry in assay [1] and in assay [2] was “inactive” in each case.

For `O=C(c1ccc(F)c(F)c1Nc1ccc(I)cc1F)N1CC(O)(C2CCCCN2)C1` (configuration not stated), the Potency entry in assay [1] and in assay [2] was “inactive” throughout.

Turning to `NC(=O)C1CCN(c2nc(-c3ccccc3Br)cs2)CC1`, the Potency entry in assay [1] and in assay [2] was “inactive” each time.

On to `COc1ccccc1N1C(=O)c2ccccc2C1=O`, for which the Potency entry in assay [1] and in assay [2] was “inactive” each time.

Regarding `Cc1cccc(NC(=O)CN2CCC(c3ccccn3)CC2)c1`, the Potency entry in assay [1] and in assay [2] was “inactive” each time.

Take `Cc1c(P(=S)(c2ccccc2)c2ccccc2)[n+]2ccccc2n1CCCc1ccccc1`: the Potency entry in assay [1] and in assay [2] was “inactive” throughout.

`CCCCN(C)C(=O)Cn1nc(-c2ccc(OC)cc2)ccc1=O`: the Potency result in assay [1] and in assay [2] was “inactive” each time.

For the compound `O=C(Nc1ccc(Cl)c(Cl)c1)Nc1nnc(N2CCNCC2)s1`, the Potency result in assay [1] and in assay [2] was “inactive” each time.

As to `Cc1nc(N2CCOCC2)c2nc(-c3ccccc3)n(CC(C)(C)CN(C)C)c2n1`, the Potency entry in assay [1] and in assay [2] was “inactive” in each case.

`COc1ccc(-c2nnc3n2N=C(c2cccc(OC)c2)CS3)cc1`: the Potency entry in assay [1] and in assay [2] was “inactive” throughout.

As for `CC(C)n1cc(-c2ccc(Oc3ccccc3)cc2)c2c(N)ncnc21`, the Potency entry in assay [1] and in assay [2] was “inactive” each time.

`OCc1cn(Cc2ccc(O)c3ncccc23)cn1`: the Potency result in assay [1] and in assay [2] was “inactive” each time.

With `O=[S+]([O-])(c1c(F)cccc1F)N1CCN([S+](=O)([O-])c2csc3ccccc23)CC1`, the Potency entry in assay [1] and in assay [2] was “inactive” each time.

For `Cc1cc2c(s1)c1c(C)nn(Cc3ccccc3F)c(=O)c1n2C`, the Potency entry in assay [1] and in assay [2] was “inactive” throughout.
